Data published in ChEMBL document CHEMBL3988442, “University of Dundee, Small-Polar-MMV Screening Library” (2021).
Hit rate of the full screen: of about 48,000 compounds, about 13,000 (27%) showed an effect of 50% or more. The list shows a part of the results.

Each molecule was assayed on Wolbachia pipientis (assay: Anti-Wolbachia Cell-Based Screen). Details: 5 µM.
Assay type: functional
Parameters: scale not given: in the data most compounds retested in dose-response had high values

| Compound | Percent Effect [%] |
| --- | --- |
| COc1cc(C)c(C)cc1S(=O)(=O)NCC(O)c1cccn1C (configuration not stated) | -4.325 |
| CCn1ccnc1C1CCN(Cc2c(F)cccc2F)CC1 | 1.845 |
| O=C1CC[C@H]2CN(Cc3ccc(Cl)s3)CC[C@H]2N1CCc1c[nH]cn1 | -29.01 |
| O=C(C1CC1)N1CCC[C@]2(C[C@@H](OCc3ccncc3)CO2)C1.O=C(O)C(F)(F)F | 6.09 |
| Cc1c(CN2CCc3[nH]cnc3C2C2CC2)[nH]c2ccc(F)cc12 (configuration not stated) | 10.14 |
| COc1ccc2c(c1)OCC(CNC(=O)CCc1c(C)n[nH]c1C)C2 (configuration not stated) | 2.391 |
| O=C1CC[C@H](C(=O)N(Cc2cccc(Br)c2)C2CC2)N1 | 5.086 |
| C[C@@H](N)C(=O)N1CC2(CCNCC2)c2cc(Cl)ccc21.Cl.Cl | 85.61 |
| c1cnnc(N2CCCC2CNCc2cc[nH]n2)c1 (configuration not stated) | 6.061 |
| Fc1ccc(CNCc2cc(Br)c3c(c2)OCO3)cc1 | -17.14 |
| Cc1noc(C)c1Cn1cc(I)cc(C)c1=O | 13.31 |
| Cc1noc(C)c1CC(=O)N1CCC(c2ccn3nccc3n2)CC1 | 116.9 |
| CC(=O)N1CCCC1c1cccc(Cc2ccccc2F)n1 (configuration not stated) | 1.098 |
| O=C(CCCc1ccccn1)N1CCC(n2cccc2)CC1 | 17.05 |
| Cl.Cn1nc(C2CCN(C(=O)CN3CCCCC3)CC2)c2cccnc21 | 113.3 |
| CN(C)S(=O)(=O)N1C[C@@H]2CN(Cc3ccoc3)CCO[C@@H]2C1.O=C(O)C(F)(F)F | -19.85 |
| CCNC(=O)N1CCC2(C1)c1ccccc1S(=O)(=O)N2CCC(C)C (configuration not stated) | -10.03 |
| CN(Cc1ccc(Cl)s1)C(=O)Nc1ccc(N(C)C)nc1 | 10.16 |
| COc1ccc2c(c1)OCC(Cc1cc(N3CCCC3)cnn1)C2 (configuration not stated) | -5.296 |
| Cc1noc(C2CCN(c3oc(C)nc3C#N)CC2)n1 | -7.205 |
| O=C(CC1OCCc2ccccc21)NCCn1cccc1 (configuration not stated) | -19.46 |
| Cc1ccc(OCC(C)NS(=O)(=O)N(C)C)cc1 (configuration not stated) | -6.618 |
| CN1CC(C(=O)NC(C)(C)CNC(=O)OC(C)(C)C)CC1=O (configuration not stated) | -3.275 |
| N#Cc1ccc(S(=O)(=O)Nc2cnn(C3CCOCC3)c2)cc1 | 136.3 |
| CCn1c(N)nc2cc(C(=O)NCc3ccccc3Cl)cnc21 | -4.176 |
| O=C(CCn1cccn1)NCCOc1ccc2c(c1)OCO2 | 104.8 |

| Compound | Percent Effect [%] |
| --- | --- |
| CC(C)Oc1ncccc1CNC(=O)c1ccco1 | 7.44 |
| Cc1cncc(C(=O)N(c2ccc(F)cn2)C2CCOCC2)c1 | -4.438 |
| Cc1noc2nc(C3CCN(Cc4cccnc4)CC3)cc(C(F)F)c12.Cl | -9.901 |
| CCN(Cc1ccc2c(c1)OCCO2)C(=O)NCc1csc(C)n1 | -4.508 |
| Nc1cc(CCC2CN(Cc3cccc(C(=O)O)c3)CCO2)ccn1 (configuration not stated) | 106.3 |
| O=C(CC1CCCC1)N1CCN2C[C@@H](CO)[C@H](c3ccccc3)[C@H]2C1 | 76.76 |
| CCC(C)NC(=O)CS(=O)(=O)Cc1nc(-c2cccs2)no1 (configuration not stated) | 8.727 |
| Cc1cc2ccccc2n1CCC(=O)N1CCCC1Cn1cccn1 (configuration not stated) | -4.808 |
| O=C(NCc1csc(Br)c1)c1ccc(=O)[nH]n1 | 9.228 |
| O=C(Cc1cccnc1)N1C[C@@H]2CC[C@H](C1)N(Cc1ccccc1)C2=O | -0.7591 |
| CCC(C)CS(=O)(=O)NCCc1csc(N2CCCC2)n1 (configuration not stated) | -21.99 |
| Cc1cc(C)n(CC2CN(Cc3nc(C)c(C)o3)CCO2)n1 (configuration not stated) | 127.2 |
| CN1CCCC1CCn1ccnc1-c1nc2ccccc2[nH]1 (configuration not stated) | 1.274 |
| Cc1cccc(CNC(=O)CCc2c(C)nc3cc(O)nn3c2C)n1 | 101.6 |
| Cc1ccc(C(=O)NCCNC(=O)c2cncnc2C(C)C)cc1F | 15.15 |
| CSc1ccc2cc(CN(C)CCCN(C)C)c(=O)[nH]c2c1 | -7.905 |
| CN(C)C(=O)CN1CCO[C@H]2CN(Cc3cccc(F)c3)C[C@H]21 | 99.44 |
| CCc1cccc2cc(CN)c(=O)[nH]c12 | 94.88 |
| Cc1oc(-c2ccoc2)nc1CN1CCC[C@H]1CO | 2.013 |
| CC(C)(C)OC(=O)NC1CCCN(Cc2cccs2)C1 (configuration not stated) | 5.758 |
| CCOc1cc(C)nc(N2CCN(C(=O)c3ccnn3C)CC2)n1 | 4.776 |
| O=C(C1CC1)N1C[C@@H](F)[C@@H](OCc2nc3cc(F)ccc3[nH]2)C1 | -13.75 |
| Cc1nc(N2CCN(C)CC2)ncc1C(=O)N1CC(C)(C)C(C)(O)C1 (configuration not stated) | -4.468 |
| Cc1ccc(-c2noc(CN3CCC(N4CCNC4=O)CC3)n2)cc1 | 76.33 |
| N#Cc1ccc(Cl)cc1NCC1CCOC1 (configuration not stated) | 108.5 |
| COc1ccc(-n2cnnc2CC2CCNCC2)cc1 | -7.776 |
